HT1080NT lethal = kills 2HG-producing HT-1080-NT fibrosarcoma cells; HT-1080-NT fibrosarcoma viability, CellTiter-Glo ATP luminescence, 48 h; Potency, µM (top dose mostly 46.1 µM), for inactives: at the top dose activity, negative = less viability, usual class: cytotoxic; actives 1.6% (n = 360,000);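 note: NT is the 2HG producing partner of a matched IDH1 knockdown line; potency is the fitted concentration of half-maximal effect; 0% = DMSO-treated cells and -100% = media-only wells without cells; nearly all actives have a fitted effect of over 55% in size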
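Viability by CellTiter-Glo luminescence after 48 h compound exposure at 37C of HT-1080-NT cells (750/well, RPMI, 5% FBS). % activity scaled between DMSO wells and medium-only wells, then curve-fitted and categorized by curve class.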
IL1B secr inh = inhibitors of inflammasome signaling (IL-1 beta secretion); THP-1 LPS/ATP IL-1B secretion, AlphaLISA, 16 h; stronger effect = lower value; activity change, % at 57.5 µM; actives 4.7% (n = 360,000); AID 743279; in the data active = activity change below about -50%; inconclusive = mostly about -30% to -49%
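THP-1 cells pretreated 1 hr with compounds (up to 57.5 uM final), then stimulated with LPS (250 ng/mL final) plus ATP (1.25 mM final); secreted IL-1B measured by AlphaLISA after 16 hr, decreased signal indicating inhibition.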
TDP1 cell noCPT = qHTS for Inhibitors of human tyrosyl-DNA phosphodiesterase 1 (TDP1): qHTS in cells in absence of CPT; DT40 Tdp1-/- hTDP1 cells, no CPT, ATP luminescence, 48 h; Potency, µM (highest dose often 46.2 µM), inactives show at the top dose activity change, negative = growth inhibition, actives largely listed as inhibitors; actives 15% (n = 420,000); note: potency is the fitted concentration of half-maximal effect; nearly all actives have a fitted effect of over 55% in size
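No-CPT arm: Tdp1-/-;hTDP1 DT40 cells (400/well) plus compounds, incubated ≥48 hr at 37 °C. Readout CellTiter-Glo luminescence.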
ELG1 repair inh = inhibitors of ELG1-dependent DNA repair in HEK293T cells | HEK293T ELG1-luciferase reporter, luminescence, 16 h; DNA damage induced by 5-fluorouridine | Potency, µM (series often up to 46.1 µM), for the others: at the highest dose activity change, negative = inhibition, usual class: inhibitors | actives 2.3% (n = 330,000); note: potency is the fitted concentration of half-maximal effect; nearly all actives have a fitted effect of over 55% in size
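Reporter activity after DNA damage by 5-fluorouridine is monitored. Compound-treated cells incubate 16 hr at 37 °C, then ONE-Glo is added for 30 min before luminescence reading.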
HT1080 IDH1KD tx = kills HT-1080 cells with IDH1 knockdown | HT-1080 IDH1 knockdown viability, ATP luminescence, 48 h | Potency, µM (top dose mostly 46.1 µM), without a hit: at the highest dose activity, negative = toxicity, usual class: cytotoxic | actives 2% (n = 360,000);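 note: potency is the fitted concentration of half-maximal effect; 0% = DMSO wells and -100% = cell-free medium wells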
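Using the IDH1-knockdown HT-1080 line run in the same batch and compound series as the NT line, viability after 48 h at 37 °C was determined by CellTiter-Glo luminescence and expressed as % activity.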
TDP1 cell CPT = DT40-hTDP1 cell growth loss with CPT. chicken DT40 Tdp1-/-;hTDP1 cells + 20 nM CPT, ATP luminescence, 48 h. Potency, µM (top dose mostly 46.2 µM), without a hit: at the highest dose activity change, negative = growth inhibition, usual class: inhibitors. actives 12% (n = 420,000); note: potency is the fitted concentration of half-maximal effect; nearly all actives have a fitted effect of over 55% in size
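Cell growth measured by CellTiter-Glo luminescence after a minimum 48 h, 37 C compound exposure with 20 nM CPT in Tdp1-knockout DT40 cells stably expressing hTDP1, seeded 400/well; qHTS titration format.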
* marks the source's active call; other numbers are inactive results; ? = inconclusive; . = no result shown; [ ] = remark or other dose. Most compounds without a hit are left out; they make up all but 19% or so of the library. Unless noted, calls come from the whole dose curve; as a rule, active = well fitted curve in the direction sought with a large enough effect; inconclusive = small, poorly fitted or top-dose-only effect, or another doubt; inactive = no such curve, though single readings can be large; an effect the other way counts as inactive or inconclusive. Unless noted, % is set by controls: 0 for no effect and ±100 for the full control effect.

SMILES | HT1080NT lethal | IL1B secr inh | TDP1 cell noCPT | ELG1 repair inh | HT1080 IDH1KD tx | TDP1 cell CPT
CC(C)(c1ccccc1)c1ccc(OCCCNCCO)cc1 | ? | ? | 21µM* | 1% | 18µM* | ?
CCc1cc(-c2nnn(CCC3COCCO3)c2CC)cc(CC)c1-c1cn(CCc2c[nH]c3ccccc23)nn1 (stereo not drawn) | 5% | -3 | ? | . | 2% | ?
O=C1c2cccnc2C(=O)N1Cc1ccc(Cl)cc1 | 0% | 12 | -11% | 1% | 7% | -15%
Cc1ccc(NC(=O)Nc2nnc(SCC(=O)N3CCC(C)CC3)s2)cc1 | . | . | 23µM* | . | . | ?
CCOc1ccc(C2NC(=O)C(C#N)=C(S)N2c2cccc(C)c2)cc1OC (stereo not drawn) | -1% | 5 | ? | -13% | -2% | ?
Nc1[nH]c(C(=O)c2ccc(Br)cc2)c(-c2ccc(Br)cc2)c1C(=O)NCCc1c[nH]c2ccccc12 | ? | 10 | 18µM* | . | ? | ?
CC[n+]1c(C)sc2c3ccsc3ccc21 | 6% | 51 | 16µM* | 2% | 9% | 23µM*
Cc1cc(C)c(NC(=O)Cn2c(=O)n(CCC(=O)N3CCc4ccccc4C3)c(=O)c3ccccc32)c(C)c1 | . | . | 0.52µM* | . | . | 13µM*
O=C(NCc1ccccc1)C(c1ccc(-c2ccccc2)cc1)n1c(=O)c(-c2ccco2)nc2ccccc21 (stereo not drawn) | ? | -3 | ? | . | ? | ?
COc1ccc(O)c(/C=N/NC(=S)Nc2cccc(S(=O)(=O)N(C)C)c2)c1 | -18% | -63* | 6.5µM* | ? | ? | 6.5µM*
CCOc1ccccc1N1CCN(C(=O)Nc2ccc(F)c(Cl)c2)CC1 | 5% | -5 | 23µM* | 0% | 0% | ?
O=C1NC[C@H](CCCCN2CCN(CCc3ccc(O)cc3)C(=O)C2=O)N(CCC2CCCCC2)C1=O | 17% | 0 | -19% | . | 5% | -5%
O=C1CCCc2cc(S(=O)(=O)NCC3CCC(C(=O)NCc4ccccc4Cl)CC3)ccc2N1 (stereo not drawn) | . | . | -30% | . | . | ?
CC[N+]1(CC(=O)c2ccc(Br)cc2)CCCCC1 | . | . | -24% | . | . | -31%
COC(=O)c1ccc(/C=C/C(=O)OCC(=O)c2ccc[nH]2)cc1 | 1% | -1 | -1% | 19% | 2% | 0%
COc1cc2c(cc1OC)[C@H](C)N(C(=O)NCc1ccccc1)CC2 | ? | 20 | 7.3µM* | -24% | 21µM* | 23µM*
O=C(C[C@H]1CC[C@@H]2[C@H](COC[C@@H](O)CN2Cc2ccc(Cl)cc2)O1)NCCc1ccccc1 | -2% | -11 | ? | . | -1% | -28%
CC(C)NC1CCC(Nc2ccnc3cc(Cl)ccc23)CC1 (stereo not drawn) | -9% | -93* | 9.2µM* | . | ? | 6.5µM*
CC1(C(=O)NCc2ccccc2)CSCC(=O)N1CC(F)(F)F (stereo not drawn) | 3% | 0 | 22% | . | -1% | 7%
O=C(C1CCCN(S(=O)(=O)c2cccc3cccnc23)C1)N1CCN(c2ccc(F)cc2)CC1 (stereo not drawn) | -4% | 7 | ? | ? | -4% | 23µM*
O=C(NCc1cccs1)C1Cc2c(-c3ccc(Cl)cc3)ccnc2O1 (stereo not drawn) | ? | 51 | 1.8µM* | . | 2.1µM* | 1.5µM*
CCN(CC)C(=O)CC(c1ccc2c(c1)OCO2)c1c(O)cc(OC)cc1OC (stereo not drawn) | 12% | 3 | -29% | 10% | 10% | ?
CCC(COC)Oc1cc(NCc2ccccc2)c2ncn(C(C)C)c2c1 (stereo not drawn) | ? | -90* | 18µM* | 18µM* | ? | 26µM*
CC(=O)Oc1ccc(C2=Cc3ccc(OC(C)=O)cc3OC2C)cc1 (stereo not drawn) | ? | 9 | 12µM* | . | 16µM* | 18µM*
O=C(CS(=O)(=O)c1cn(CC(=O)N2CCCC2)c2ccccc12)Nc1ccccc1F | -3% | 0 | -4% | 9% | 0% | -6%
SMILES | HT1080NT lethal | IL1B secr inh | TDP1 cell noCPT | ELG1 repair inh | HT1080 IDH1KD tx | TDP1 cell CPT
Cc1cc(C)nc(N2CCN(C(=O)c3ccc(S(=O)(=O)N4CCCCCC4)cc3)CC2)n1 | 5% | 14 | 16µM* | ? | 15% | 26µM*
COc1cc(OC)c(NC(=O)c2cc(C)nc3c2c(C)nn3-c2ccc(C)cc2)cc1Cl | . | . | -29% | . | . | -26%
COC(=O)c1ccc(OCC(O)Cn2cnc3cc(C)c(C)cc32)cc1 (stereo not drawn) | . | . | 9.2µM* | . | . | ?
CCN(CC)c1nc2ccccc2nc1C(=O)Nc1cc(OC)c(OC)c(OC)c1 | . | . | 13µM* | . | . | 16µM*
COCCCNC(=O)c1ccc(C(=O)NCCCOC)cc1 | 9% | 5 | -9% | 4% | -4% | -7%
COc1ccc(NC(=O)CN(C)S(=O)(=O)c2ccc3c(c2)CCC(=O)N3)c(OC)c1 | 0% | -11 | -23% | 0% | 7% | 0%
Cc1ccc(-c2cc(-c3ccccc3)[nH]c(=S)c2C#N)cc1 | 24% | -17 | 6% | 11% | 16% | -3%
COC(=O)c1c(-c2c(Cl)cccc2Cl)noc1C(=O)NNC(=O)N(C)C | 8% | 14 | -7% | ? | 16% | 4%
CCOc1cccc(C2c3c(oc4ccccc4c3=O)C(=O)N2c2nc(C)c(C(=O)OC)s2)c1 (stereo not drawn) | . | . | 1% | . | . | 10%
Cc1cn(CC(=O)NCCc2ccccn2)c(=O)[nH]c1=O | 2% | 17 | -2% | . | 6% | -12%
CCOc1ccc(-c2cc3nc(C4CCN(C(=O)OC(C)(C)C)CC4)c(C(=O)Nc4ccc(C)c(F)c4)cn3n2)cc1 | . | . | 7.3µM* | . | . | 9.2µM*
Cc1[nH]nc(N=CC2=C(O)CC(C)(C)CC2=O)c1-c1ccc(Cl)cc1 | 4% | -7 | 12µM* | 10% | 1% | 12µM*
COc1ccc(C)cc1NC(=O)CN1C(=O)COc2ccc(S(=O)(=O)N3CCCCC3)cc21 | -14% | -8 | ? | 1% | -7% | ?
COc1ccc(CNC(=O)C2CCC(CNC(=O)[C@@H]3Cc4ccccc4CN3)CC2)cc1 (stereo partly drawn) | 3% | -17 | 12% | ? | 0% | -10%
CCN(CC)c1ccc(S(=O)(=O)N2CCCCC2)cc1NC(=O)C1CSC2(C)CCC(=O)N12 (stereo not drawn) | -7% | -50* | 9.2µM* | ? | -6% | ?
CCOC(=O)c1ccc(N2C(=O)C3CC=CCC3C2=O)cc1 (stereo not drawn) | 2% | 9 | -4% | 26% | 9% | 0%
Cn1nc(C(=O)Nc2cccc(C(F)(F)F)c2)c2ccccc2c1=O | 13% | 6 | ? | ? | 1% | 3%
CC(C(=O)Nc1ccc(Br)cc1)N(C)CC(=O)NCc1ccco1 (stereo not drawn) | 0% | 10 | ? | 3% | -1% | ?

Compound activity as filed in PubChem BioAssay.
